Data taken from PubChem BioAssay (NCATS).
“And” between values parts separate entries of the source, which are not always exact repeats. Identical values can stand only once. Values without a mark were called inactive. Results filed as inconclusive are left out. Where a call stands in place of a potency, no number is given. The source made the active and inactive calls. Unless noted, calls come from the whole dose curve; as a rule, active = well fitted curve in the direction sought with a large enough effect; inconclusive = small, poorly fitted or top-dose-only effect, or another doubt; inactive = no such curve, though single readings can be large; an effect the other way counts as inactive or inconclusive.

Legend:
[1] = AP1 Signaling Pathway (AID 357; active = well fitted curve in either direction with a large enough effect, not every such curve was filed as active); settings: ME-180 AP-1-bla reporter, EGF-induced, beta-lactamase ratio, 5 h; at 38 µM (top of the series)
Method in brief: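 ME-180 cells with beta-lactamase reporter under AP-1 response element, stimulated with EC50 EGF; compounds tested in titration series, 5 h at 37 °C. CCF4 substrate added 2.5 h at room temperature; 460/530 nm emission ratio gave %activity and AC50.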

[2] = target: Cytochrome P450 1A2 (Homo sapiens) (UniProt P05177); assay: p450-cyp1a2 (AID 410; calls by dose curve; note: potency is the fitted concentration of half-maximal effect)
Method in brief: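 20nM CYP1A2 with 100uM Luciferin-ME (at Km) in 100mM KPO4; compound preincubated 10 min, NADPH regeneration added, 60 min at room temperature. Luciferin quantified by luminescence after detection reagent; normalized to 57 uM furafylline.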

[3] = NFAT Signaling Pathway (AID 444; active = well fitted curve in either direction with a large enough effect, not every such curve was filed as active;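 note: carbachol stimulus at about its EC50 of 1 µM final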); settings: Jurkat NFAT-bla M1, carbachol, beta-lactamase ratio, 5 h; at 38 µM (top of the series)
Method in brief: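 Jurkat cells with NFAT-driven β-lactamase reporter and co-expressed M1 receptor, stimulated with carbachol (final 1 uM, ~EC50), compound titration, 5 h at 37 °C. CCF4 loaded 1 h at RT; 460/530 nm ratio gave %activity and AC50.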

[4] = target: Glucocorticoid receptor (Homo sapiens) (UniProt P04150); assay: GR-GFP Redistribution (AID 450;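 active = compounds whose dose series gives a full or clear partial fitted curve of increased nuclear translocation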; note: potency is the fitted concentration of half-maximal effect); settings: U2OS GR-GFP nuclear translocation, laser cytometry, 2 h
[5] = target: Glucocorticoid receptor (Homo sapiens) (UniProt P04150); assay: GR-EFC Redistribution (AID 451; calls by dose curve; note: potency is the fitted concentration of half-maximal effect); settings: CHO-K1 GR-EFC translocation, beta-gal luminescence, 2 h
Method in brief: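 CHO-K1 cells expressing nuclear EA and GR-ED fragments of b-gal; compounds titrated up to 46 uM final, 2 h at 37 C. GR nuclear translocation read as complemented b-gal luminescence after 1 h RT detection.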

[6] = target: Mitogen-activated protein kinase 10 (Mus musculus) (UniProt Q61831); assay: JNK3 AlphaScreen Assay (AID 530; active = well fitted curve in either direction with a large enough effect, not every such curve was filed as active;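 note: kinase came from lysate of stimulated human HepG2 cells; signal reports phosphorylation of biotinylated GST-cJun 1-79 at Ser73 with 10 µM ATP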)
Method in brief: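 Pre-activated (IL-1β/TNFα) JNK3 in HepG2 lysates phosphorylates biotin-GST-cJun(1-79), 10 uM ATP; anti-phospho-cJun(Ser73) AlphaScreen read at room temperature, pH 7.6 Tris buffer. Compounds pre-incubated 15 min as titrations.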

[7] = target: 3',5'-cyclic-AMP phosphodiesterase 4B (Homo sapiens) (UniProt Q07343); assay: qHTS Assay for Inhibitors of PDE-IV (AID 607; active = well fitted activation curve with a large enough effect in the main read-out, with a control signal flat, not every such curve was filed as active)
Method in brief: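 ACTOne HEK293 cells carry a modified cAMP-gated CNG channel and express endogenous PDE4; plated 1000 cells/well, compounds up to 22.9 uM final. Membrane-potential dye fluorescence (ex 535/em 590) was read; parental cells received 10 uM forskolin + 100 uM RO 20-1724.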

[8] = target: Guanine nucleotide-binding protein G(i) subunit alpha-1 (Homo sapiens) (UniProt P63096); assay: qHTS Assay for Inhibitors of RGS12 GoLoco Motif Activity (Green Fluorophore) (AID 879);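 note: negative values mean loss of peptide binding seen as reduced polarization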
Method in brief: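 Fluorescence polarization assay: 50 nM Gαi1 with 10 nM FITC-labeled RGS12 GoLoco peptide in 10 mM Tris pH 7.5, 150 mM NaCl, 0.1 mM GDP, 0.05% NP40, 10 min at room temperature with compound.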

[9] = target: Cytochrome P450 2C9 (Homo sapiens) (UniProt P11712); assay: qHTS Assay for Inhibitors and Substrates of Cytochrome P450 2C9 (AID 883); note: potency is the fitted concentration of half-maximal effect; nearly all actives have a fitted effect of over 60% in size
Method in brief: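 Signal: luciferase luminescence reporting luciferin produced by CYP2C9. Conditions: 10nM enzyme, Luciferin-H 100uM at KM, 25mM KPO4, 37C, 60 min NADPH-driven reaction. Reference: 57uM sulphaphenazole as 100% inhibition.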

[10] = target: Cytochrome P450 3A4 (Homo sapiens) (UniProt P08684); assay: qHTS Assay for Inhibitors and Substrates of Cytochrome P450 3A4 (AID 884); note: potency is the fitted concentration of half-maximal effect; nearly all actives have a fitted effect of over 50% in size
Method in brief: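 20 nM human CYP3A4 with 25 uM Luciferin-PPXE (at KM) in 200 mM KPO4, preincubated 10 min with compound; NADPH regeneration started a 60 min RT reaction. Luciferin detected by luminescence, normalized to 57 uM ketoconazole as full inhibition.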

[11] = target: Cytochrome P450 3A4 (Homo sapiens) (UniProt P08684); assay: qHTS Assay for Activators of Cytochrome P450 3A4 (AID 885); note: nearly all actives have a fitted effect of over 65% in size
Method in brief: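 20nM CYP3A4 + 25uM Luciferin-PPXE (=KM), 200mM KPO4; cpd 10 min RT; NADPH regen, 60 min RT; stop w/ detection buffer, 20 min; luminescence. Normalized to 57 uM ketoconazole.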

[12] = target: Cytochrome P450 2C19 (Homo sapiens) (UniProt P33261); assay: qHTS Assay for Inhibitors and Substrates of Cytochrome P450 2C19 (AID 899); note: potency is the fitted concentration of half-maximal effect; nearly all actives have a fitted effect of over 60% in size
Method in brief: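 Signal comes from luciferase acting on luciferin released by CYP2C19-mediated hydroxylation of Luciferin-H EGE, 10uM (KM). Assay mix: 5nM enzyme, 50mM KPO4; 60 min at 37C with NADPH regeneration. Data normalized against 57uM ketoconazole.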

[13] = Confirmation and Secondary Assay for Modulators of Hemoglobin Beta Chain Splicing at IVS2 654 locus (AID 910);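 note: HeLa cells stably carrying EGFP split by mutant beta-globin IVS2-654 intron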
Method in brief: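 HeLa cells stably expressing EGFP interrupted by β-globin IVS2-654 intron, seeded overnight in Opti-MEM/2% FCS, then treated 2 days at 37 °C. Restored splicing read as total peak GFP intensity per well by laser scanning cytometry (488 nm excitation, 500–520 nm emission); 500 nM antisense PNA as control.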

[14] = qHTS Assay for Identification of Small Molecule Agonists for Hypoxia Response Element Signaling Pathway (AID 914; active = well fitted activation curve with a large enough effect in the signal ratio, with a control signal flat, not every such curve was filed as active; the % refers to the signal ratio); settings: ME-180 (cervical carcinoma) HRE-bla reporter, beta-lactamase ratio, CoCl2, 17 h; active compounds read high
Method in brief: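 In Opti-MEM containing 0.5% dialyzed FBS and 10 mM HEPES, ME-180 HRE-bla cells received a compound titration and EC50 CoCl2. They were incubated 17 hours, then CCF4-loaded 2.5 hours at room temperature before ratio reading.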

[15] = Confirmation and Secondary Assay for Modulators of Hemoglobin Beta Chain Splicing at IVS2 705 locus (AID 930);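 note: HeLa cells stably expressing the EGFP-705 splicing reporter; GFP fluorescence per well restored by corrected splicing of the IVS2-705 intron in EGFP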
Method in brief: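 Per-well GFP, captured at 1 x 8 µm resolution with 488 nm excitation, served as the read-out for HeLa EGFP-705 cells incubated 2 days with test compound versus DMSO.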

[16] = target: Pyruvate kinase (Leishmania mexicana) (UniProt Q27686); assay: qHTS Validation Assay for Inhibitors of Leishmania Mexicana Pyruvate Kinase (AID 945)
Method in brief: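 An endpoint luciferase assay: 0.2 nM LmPYK E451W turns over 0.5 mM PEP with 0.1 mM ADP for 1 h at room temperature, pH 7.2, before PKLight addition. Values are normalized to DMSO-only wells.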

[17] = target: Pyruvate kinase PKM (Homo sapiens) (UniProt P14618); assay: qHTS Assay for Activators of Human Muscle Pyruvate Kinase (AID 954; active = well fitted curve in the direction sought with a large enough effect, not every such curve was filed as active)
Method in brief: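 Luminescence from a luciferase ATP-detection/stop reagent reported PKM2 activity. Reactions contained 0.1 nM purified human enzyme, 0.5 mM PEP, 0.1 mM ADP and 7 mM MgCl2 at pH 7.2, run 1 h at RT.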

[18] = target: Alpha-galactosidase A (Homo sapiens) (UniProt P06280); assay: Counterscreen for Glucocerebrosidase Inhibitors: qHTS Assay for Human alpha-Galactosidase at pH 4.5 (AID 992)
Method in brief: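 Enzyme at 2 nM final was combined with compound (0.7 nM to 77 uM) and 80 uM 4-methylumbelliferyl alpha-D-galactopyranoside in 50 mM citric acid, 0.005% Tween-20, pH 4.5. After 20 min at room temperature, fluorescence was read (Ex 365/Em 440 nm); AC50 came from Hill fits.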

[19] = target: alpha-glucosidase (Oryza sativa, rice) (UniProt Q653V4); assay: Counterscreen for Glucocerebrosidase Inhibitors: qHTS Assay for Rice alpha-Glucosidase at pH 5.0 (AID 997)
Method in brief: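 Rice alpha-glucosidase (4 nM final) with 400 uM 4-methylumbelliferyl-alpha-D-glucopyranoside in citrate buffer pH 5.0, 20 min at room temperature, stopped at pH 10; fluorescence 365/440 nm, compounds 0.7 nM–77 uM, AC50 from Hill fits.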

[20] = Validation of Assay for Modulators of Lamin A Splicing (AID 1459; active = well fitted curve in the direction sought with a large enough effect in the signal ratio; the % refers to the signal ratio;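 note: cells exposed to compound for two days before reading; ratio rise marks activators and ratio drop marks inhibitors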)
Method in brief: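 S3 HeLa stably expressing lamin A-EGFP splicing minigene and DsRed2, 600 cells/well in Opti-MEM with 2% FBS, treated 48 h at 37C; laser-scanning cytometry gives GFP/RFP total intensity ratio; ancitabine positive control, 0.5% DMSO vehicle.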

Chain of Cytochrome P450 3A4 (Homo sapiens) (P08684 whole entry, looked up): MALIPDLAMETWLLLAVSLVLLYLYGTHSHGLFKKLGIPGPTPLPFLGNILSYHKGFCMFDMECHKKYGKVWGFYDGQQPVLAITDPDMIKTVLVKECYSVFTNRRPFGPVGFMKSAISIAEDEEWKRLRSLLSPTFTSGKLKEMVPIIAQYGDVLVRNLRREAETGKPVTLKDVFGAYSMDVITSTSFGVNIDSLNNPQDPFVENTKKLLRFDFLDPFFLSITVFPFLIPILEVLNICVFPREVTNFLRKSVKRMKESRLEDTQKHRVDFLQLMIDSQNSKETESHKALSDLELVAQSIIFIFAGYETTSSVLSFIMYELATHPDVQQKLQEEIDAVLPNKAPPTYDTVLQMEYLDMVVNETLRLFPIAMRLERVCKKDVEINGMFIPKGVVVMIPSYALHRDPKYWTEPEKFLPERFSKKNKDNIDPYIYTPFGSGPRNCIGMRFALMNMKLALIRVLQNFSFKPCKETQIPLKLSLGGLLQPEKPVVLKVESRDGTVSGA
Chain of Glucocorticoid receptor (Homo sapiens) (P04150 whole entry, looked up, the tested form may be a part): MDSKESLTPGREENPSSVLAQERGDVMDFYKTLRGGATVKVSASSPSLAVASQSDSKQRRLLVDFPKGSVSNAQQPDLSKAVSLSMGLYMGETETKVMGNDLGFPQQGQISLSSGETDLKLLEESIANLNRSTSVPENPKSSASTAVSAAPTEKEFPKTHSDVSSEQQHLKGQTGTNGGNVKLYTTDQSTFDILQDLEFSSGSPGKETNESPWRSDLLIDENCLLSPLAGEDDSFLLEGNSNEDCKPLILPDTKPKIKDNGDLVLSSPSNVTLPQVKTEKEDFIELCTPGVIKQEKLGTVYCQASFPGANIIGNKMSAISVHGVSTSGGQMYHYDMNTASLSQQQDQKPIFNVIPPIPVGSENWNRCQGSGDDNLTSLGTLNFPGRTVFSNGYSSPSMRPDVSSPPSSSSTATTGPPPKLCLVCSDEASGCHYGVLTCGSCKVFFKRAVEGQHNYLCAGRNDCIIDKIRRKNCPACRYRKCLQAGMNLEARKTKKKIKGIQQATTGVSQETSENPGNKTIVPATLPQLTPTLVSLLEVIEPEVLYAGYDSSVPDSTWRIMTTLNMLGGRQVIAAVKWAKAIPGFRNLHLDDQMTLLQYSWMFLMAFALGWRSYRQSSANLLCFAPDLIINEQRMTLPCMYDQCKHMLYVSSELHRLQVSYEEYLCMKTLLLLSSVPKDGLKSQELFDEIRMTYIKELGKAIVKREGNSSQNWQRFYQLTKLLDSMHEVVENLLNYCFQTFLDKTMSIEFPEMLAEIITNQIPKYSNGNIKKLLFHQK
Chain of Cytochrome P450 1A2 (Homo sapiens) (P05177 whole entry, looked up): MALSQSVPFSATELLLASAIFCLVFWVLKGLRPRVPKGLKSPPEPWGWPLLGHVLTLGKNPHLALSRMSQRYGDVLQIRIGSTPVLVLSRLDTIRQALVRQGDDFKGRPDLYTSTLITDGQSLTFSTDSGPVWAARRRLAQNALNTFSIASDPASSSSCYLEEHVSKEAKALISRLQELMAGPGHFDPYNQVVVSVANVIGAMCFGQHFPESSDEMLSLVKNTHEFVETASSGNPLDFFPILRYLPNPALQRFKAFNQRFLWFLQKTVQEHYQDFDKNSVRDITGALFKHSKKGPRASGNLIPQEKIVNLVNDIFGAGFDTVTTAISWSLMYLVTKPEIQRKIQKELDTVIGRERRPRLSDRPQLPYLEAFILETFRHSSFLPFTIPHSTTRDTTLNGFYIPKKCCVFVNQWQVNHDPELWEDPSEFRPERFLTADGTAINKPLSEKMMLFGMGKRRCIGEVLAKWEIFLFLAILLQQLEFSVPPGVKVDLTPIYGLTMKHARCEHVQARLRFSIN
Chain of Cytochrome P450 2C9 (Homo sapiens) (P11712 whole entry, looked up): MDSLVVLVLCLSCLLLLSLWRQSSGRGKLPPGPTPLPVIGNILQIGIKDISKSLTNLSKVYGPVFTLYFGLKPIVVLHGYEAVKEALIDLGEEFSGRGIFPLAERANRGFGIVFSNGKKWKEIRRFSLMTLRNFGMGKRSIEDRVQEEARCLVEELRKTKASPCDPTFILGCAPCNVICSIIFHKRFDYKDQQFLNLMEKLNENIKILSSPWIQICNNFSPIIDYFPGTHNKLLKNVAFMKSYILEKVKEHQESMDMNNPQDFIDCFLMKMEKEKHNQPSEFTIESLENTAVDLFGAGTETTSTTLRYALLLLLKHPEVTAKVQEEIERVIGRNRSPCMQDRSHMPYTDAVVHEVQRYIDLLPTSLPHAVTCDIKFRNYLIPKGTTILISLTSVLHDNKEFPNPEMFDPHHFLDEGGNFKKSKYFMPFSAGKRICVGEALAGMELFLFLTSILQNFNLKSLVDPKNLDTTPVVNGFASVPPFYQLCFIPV
Chain of Pyruvate kinase (Leishmania mexicana) (Q27686 2-499 E452W): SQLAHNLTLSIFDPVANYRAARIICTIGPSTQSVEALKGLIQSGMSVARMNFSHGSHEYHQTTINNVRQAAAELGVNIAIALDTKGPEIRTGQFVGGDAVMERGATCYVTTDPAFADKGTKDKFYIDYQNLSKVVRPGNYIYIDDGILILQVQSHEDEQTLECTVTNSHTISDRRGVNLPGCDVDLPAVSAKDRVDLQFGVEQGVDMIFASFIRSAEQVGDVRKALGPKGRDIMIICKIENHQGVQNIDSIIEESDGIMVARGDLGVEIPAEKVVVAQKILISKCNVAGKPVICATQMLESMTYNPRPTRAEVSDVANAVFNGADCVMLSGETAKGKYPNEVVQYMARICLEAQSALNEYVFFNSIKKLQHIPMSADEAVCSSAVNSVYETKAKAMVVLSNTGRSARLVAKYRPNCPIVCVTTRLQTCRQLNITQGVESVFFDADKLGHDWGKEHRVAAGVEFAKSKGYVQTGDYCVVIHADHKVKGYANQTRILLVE
Chain of Cytochrome P450 2C19 (Homo sapiens) (P33261 whole entry, looked up): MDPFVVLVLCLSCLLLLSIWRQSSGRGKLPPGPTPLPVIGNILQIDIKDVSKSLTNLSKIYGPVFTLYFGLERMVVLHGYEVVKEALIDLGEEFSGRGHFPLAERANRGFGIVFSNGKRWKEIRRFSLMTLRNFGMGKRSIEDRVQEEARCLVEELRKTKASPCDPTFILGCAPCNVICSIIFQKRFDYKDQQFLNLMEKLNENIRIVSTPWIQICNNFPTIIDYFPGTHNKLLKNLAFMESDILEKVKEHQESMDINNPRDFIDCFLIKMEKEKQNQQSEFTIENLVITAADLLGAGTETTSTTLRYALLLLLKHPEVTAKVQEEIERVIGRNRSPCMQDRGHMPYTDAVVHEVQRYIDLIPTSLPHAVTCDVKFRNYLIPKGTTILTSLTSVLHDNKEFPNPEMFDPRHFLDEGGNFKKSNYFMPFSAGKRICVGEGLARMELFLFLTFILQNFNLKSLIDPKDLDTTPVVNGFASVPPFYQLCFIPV
Chain of Pyruvate kinase PKM (Homo sapiens) (P14618 whole entry, looked up): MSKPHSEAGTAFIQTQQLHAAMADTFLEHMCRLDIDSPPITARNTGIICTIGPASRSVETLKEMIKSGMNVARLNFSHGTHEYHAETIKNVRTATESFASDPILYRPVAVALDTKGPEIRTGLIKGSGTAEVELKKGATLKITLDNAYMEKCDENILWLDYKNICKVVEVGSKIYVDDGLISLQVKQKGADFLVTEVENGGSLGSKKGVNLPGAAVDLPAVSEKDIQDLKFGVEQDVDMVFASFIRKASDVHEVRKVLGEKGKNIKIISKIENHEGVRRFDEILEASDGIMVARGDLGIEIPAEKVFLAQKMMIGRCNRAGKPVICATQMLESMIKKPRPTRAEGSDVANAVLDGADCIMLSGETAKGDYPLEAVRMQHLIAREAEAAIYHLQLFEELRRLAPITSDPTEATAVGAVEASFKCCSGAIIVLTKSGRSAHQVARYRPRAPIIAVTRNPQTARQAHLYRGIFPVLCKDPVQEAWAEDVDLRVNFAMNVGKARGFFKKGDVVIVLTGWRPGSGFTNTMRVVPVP
Chain of Alpha-galactosidase A (Homo sapiens) (P06280 whole entry, looked up): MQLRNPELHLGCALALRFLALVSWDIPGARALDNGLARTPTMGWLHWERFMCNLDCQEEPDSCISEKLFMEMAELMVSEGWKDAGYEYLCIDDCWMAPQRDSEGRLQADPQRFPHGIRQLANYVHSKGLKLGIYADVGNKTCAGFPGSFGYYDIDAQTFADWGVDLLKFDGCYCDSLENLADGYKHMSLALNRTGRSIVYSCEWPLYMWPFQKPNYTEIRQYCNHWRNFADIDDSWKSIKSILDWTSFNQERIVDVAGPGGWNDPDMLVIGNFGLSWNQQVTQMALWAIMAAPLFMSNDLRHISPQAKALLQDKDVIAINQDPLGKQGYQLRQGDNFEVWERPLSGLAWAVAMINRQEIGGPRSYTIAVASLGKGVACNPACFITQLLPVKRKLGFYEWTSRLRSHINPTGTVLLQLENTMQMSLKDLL
Chain of 3',5'-cyclic-AMP phosphodiesterase 4B (Homo sapiens) (Q07343 whole entry, looked up): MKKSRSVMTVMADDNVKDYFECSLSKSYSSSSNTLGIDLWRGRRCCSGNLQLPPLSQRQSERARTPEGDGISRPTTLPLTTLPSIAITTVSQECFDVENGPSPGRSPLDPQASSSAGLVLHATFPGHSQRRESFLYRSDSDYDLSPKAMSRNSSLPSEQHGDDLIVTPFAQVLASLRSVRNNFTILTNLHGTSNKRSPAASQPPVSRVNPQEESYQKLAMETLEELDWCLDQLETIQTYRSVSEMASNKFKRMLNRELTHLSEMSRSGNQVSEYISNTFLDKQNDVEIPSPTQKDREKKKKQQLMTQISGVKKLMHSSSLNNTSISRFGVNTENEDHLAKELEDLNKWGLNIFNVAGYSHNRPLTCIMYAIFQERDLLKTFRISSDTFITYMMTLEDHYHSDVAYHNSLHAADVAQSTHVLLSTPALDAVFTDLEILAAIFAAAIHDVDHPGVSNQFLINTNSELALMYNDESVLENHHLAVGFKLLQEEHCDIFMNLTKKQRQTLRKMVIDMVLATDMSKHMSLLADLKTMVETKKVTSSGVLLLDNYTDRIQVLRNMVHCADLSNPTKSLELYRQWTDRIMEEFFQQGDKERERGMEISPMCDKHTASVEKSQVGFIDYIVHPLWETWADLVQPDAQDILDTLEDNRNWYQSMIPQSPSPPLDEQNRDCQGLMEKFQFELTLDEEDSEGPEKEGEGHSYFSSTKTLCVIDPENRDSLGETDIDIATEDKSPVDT

With `NCCCCCCNS(=O)(=O)c1cccc2c(Cl)cccc12` the activity change, negative = inhibition [1] was 7.92%, the Potency [2] was 7.94 µM (active) and 1.26 µM (active) and the activity change, negative = inhibition [3] was -4.09%. The Potency [4] was over 46 µM, the Potency [5] was over 46 µM and the Potency [6] was “inactive”. The Potency [7] was “inactive”, the outcome [8] was “inactive” and the Potency [9] was 3.16 µM (active). The Potency [10] was 3.98 µM (active) and 2.51 µM (active), the Potency [11] was “inactive” and the Potency [12] was 0.199 µM (active). The outcome [13] was “inactive”, the activation [14] was -27.9% and the outcome [15] was “inactive”. For the same compound, the Potency [16] was “inactive”, the outcome [17] was “inactive” and the outcome [18] was “inactive”. For the same compound, the outcome [19] was “inactive” and the outcome [20] was “inactive”.
